Assay outcomes (PubChem BioAssay)
This is a sample that favours compounds with a hit; in the whole collection about 5.2% have one here.
Yeast superoxide – reduction of superoxide in aged yeast, primary screen, HTS; S. cerevisiae aged cells, superoxide DHE fluorescence; stronger effect = lower value; superoxide response (% of plate mean), % at 10 µM; actives 0.18% (n = 330,000);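 active = superoxide response under a set limit, about three screen SD below normal, cut at about 65% in these data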;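 note: yeast aged for seven days with compound at 30 °C before DHE staining; 100% = average MFI of all compound-treated wells on the plate with controls excluded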
CendR NRP1 mod – modulators of CendR peptide binding to NRP-1, primary screen, biochemical, fluorescence polarization, uHTS; AID 602438, 2012; FAM-RPARPAR peptide binding to NRP-1; inhibition, % at 25 µM; actives 0.85% (n = 360,000); Neuropilin-1 (Homo sapiens), O14786;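 active = inhibition or corrected inhibition above about 18%, plus a signal ratio from 0.5 to 1.5, limit read from the data, passing the limit was not always enough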
ALR inh – inhibitors of human ALR sulfhydryl oxidase, primary screen, biochemical, H2O2 detection, HRP-luminol luminescence, single point; inhibition, % (concentration not given with the values); purified ALR, DTT oxidation; AID 485317, 2010; FAD-linked sulfhydryl oxidase ALR (Homo sapiens), P55789; actives 3.8% (n = 290,000);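 active = mean replicate inhibition above about 79%, with every replicate also reaching it, limit read from the data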
Target sequence (P55789 whole entry, looked up): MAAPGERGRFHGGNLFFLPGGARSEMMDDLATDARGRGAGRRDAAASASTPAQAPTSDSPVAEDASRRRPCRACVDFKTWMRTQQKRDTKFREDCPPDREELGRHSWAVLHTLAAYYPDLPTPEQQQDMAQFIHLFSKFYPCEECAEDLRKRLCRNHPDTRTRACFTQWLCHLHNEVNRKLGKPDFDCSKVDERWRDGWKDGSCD
APOBEC3G inh – APOBEC3G DNA deaminase inhibitors, primary screen, biochemical, fluorescence, single-stranded DNA substrate, uHTS. inhibition, % at 20 µM. actives 0.28% (n = 330,000). DNA dC->dU-editing enzyme APOBEC-3G (Homo sapiens), Q9HC16. recombinant A3G, ssDNA deamination FAM/TAMRA fluorescence;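 active = inhibition of at least 40% at 20 µM, with no more than 30% in the related APOBEC3A deaminase screen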;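 note: plate controls were DMSO wells with A3G for no effect and wells lacking A3G enzyme for full effect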
PfM18AAP inh-1 – PfM18AAP inhibitors, malaria aminopeptidase, primary screen, biochemical, QFRET, recombinant enzyme; M18 aspartyl aminopeptidase (Plasmodium falciparum 3D7); H-Glu-NHMec fluorogenic cleavage; inhibition, % at 7.35 µM; actives 1.2% (n = 290,000); AID 1822, 2009;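 active = inhibition above the campaign mean inhibition over all tested compounds plus 3 SD, cut at about 28% in these data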;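 note: 0% = plate median of test compound wells and 100% = 2 mM ZnCl2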
A3A deaminase – APOBEC3A ssDNA deaminase inhibitors, primary screen, selectivity assay for APOBEC3G inhibitor project, biochemical, FAM/TAMRA oligo cleavage fluorescence; recombinant A3A, FAM/TAMRA ssDNA deamination fluorescence; inhibition, % at 20 µM; actives 0.41% (n = 330,000); AID 493011, 2011;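 active = at least 40% inhibition at 20 µM here, with at most 30% in a related deaminase screen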;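 note: plate controls were A3A with DMSO for no effect and wells lacking A3A enzyme for full effect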
Target sequence (P31941 whole entry, looked up): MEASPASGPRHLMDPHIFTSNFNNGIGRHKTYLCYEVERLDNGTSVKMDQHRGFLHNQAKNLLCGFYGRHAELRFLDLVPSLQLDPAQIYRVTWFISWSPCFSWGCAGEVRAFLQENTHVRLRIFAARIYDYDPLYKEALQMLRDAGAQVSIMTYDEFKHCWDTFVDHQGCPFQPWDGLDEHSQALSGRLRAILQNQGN
PfM18AAP inh-2 – PfM18AAP inhibitors, malaria aminopeptidase, confirmation, biochemical, QFRET, recombinant enzyme, triplicate | inhibition, % at 7.35 µM | H-Glu-NHMec fluorogenic cleavage | shares compounds with PfM18AAP inh-1 | actives 28% (n = 2,400);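 active = mean inhibition over replicate wells above the hit cutoff set for the earlier primary screen, cut at about 29% in these data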;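 note: 0% = median of test compound wells and 100% = 2 mM ZnCl2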
CTSL1 confirm – cathepsin L1 inhibitors, retest, confirmation, counter-screen for PFM18AAP inhibitor project, biochemical, QFRET, triplicate. purified cathepsin L1, Z-Leu-Arg-MCA fluorescence. 2,400 tested, under 10 active. inhibition, % at 5.96 µM. shares compounds with PfM18AAP inh-1. AID 2178, 2009;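 active = average inhibition across replicates above the hit cutoff set in the earlier primary screen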;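 note: 0% = median of test compound wells and 100% = Z-Phe-Ala-diazomethylketone 1 µM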
* hit, by the source's call; x = no result shown.

SMILES	Yeast superoxide	CendR NRP1 mod	ALR inh	APOBEC3G inh	PfM18AAP inh-1	A3A deaminase	PfM18AAP inh-2	CTSL1 confirm
CCCCCn1c(CN2CCN(Cc3ccccc3)CC2)nc2c1c(=O)n(C)c(=O)n2C	104	0	-12	-3	-6	-4	x	x
Cc1cc(/C=C(\C#N)C(=O)NC2CCCCCC2)c(C)n1C	105	-2	8	-3	-2	-3	x	x
S=c1nc[nH]c2c1ncn2C1CCCC1	98	6	0	x	21	x	-30	-3
Cc1nc2ccccc2c(=O)n1NC(=O)c1ccccc1[N+](=O)[O-]	101	12	-5	-2	-8	-2	x	x
O=C(NCCc1nnc2ccc(NCCCN3CCOCC3)nn12)c1ccccc1F	101	6	-3	-8	14	-4	x	x
O=C(CSc1ncn[nH]1)c1ccc(OC(F)F)cc1	100	-5	16	-9	39*	-4	15	-4
OCCNC(=S)NCCc1ccccc1	97	-5	-2	-9	0	0	x	x
Cc1ccc(S(=O)(=O)NCCNC(=O)CN2CCOCC2)cc1	106	1	-1	-15	6	-4	x	x
O=C1CCCCCCC1Sc1ccccc1[N+](=O)[O-] (stereo not given)	99	3	x	-6	38*	-2	-48	0
Cc1c(O)ccc2cc(S(=O)(=O)c3ccccc3)c(=O)oc12	179	-2	x	-5	-6	1	x	x
COc1cccc(C(=S)N2CCCC2)c1OC	100	-6	-16	26	39*	-7	-19	-2
CCc1c(C)nc(SCC(=O)c2ccc(C)c(C)c2)[nH]c1=O	92	-3	-69	-5	2	-2	x	x
CC(=O)c1ccccc1C(=O)N1CCC(CCC(=O)NCc2ccc(F)cc2)CC1	x	-1	x	x	x	x	x	x
O=C(CCN1C(=O)c2ccccc2C1=O)Nn1cnnc1	98	-10	-8	-2	45*	-2	46*	-3
O=C(Nc1ccccc1)c1cccc(N2C(=O)C3C4C=CC(C4)C3C2=O)c1 (stereo not given)	106	4	16	-9	-3	0	x	x
Cc1cccc(NC(=S)N(C)Cc2cn(C)c3ccccc23)c1	102	-8	0	-4	6	-4	x	x
CC1Cc2ccccc2N1C(=O)c1cnsn1 (stereo not given)	94	11	-3	-1	4	0	x	x
CCOC(=O)c1sc2c(c1C)c(=O)n(Cc1ccccc1)c(=O)n2CCN(C)C	96	9	x	-6	-8	-2	x	x
CC(CCC(=O)NN)C1CCC2C3CCC4CC(O)CCC4(C)C3CCC12C (stereo not given)	x	6	x	x	x	x	x	x
O=C(NNc1cccc(Cl)n1)Nc1ccccc1F	100	-6	15	-3	53*	-11	41*	0
CCn1c(C)nc2cc(C(=O)N/N=C/c3ccc(O)c(O)c3O)ccc21	x	0	x	x	47*	x	38*	1
Cn1c(NN)nc2sc3c(c2c1=O)CC(C)(C)OC3	97	-13	-12	-4	21	-1	x	x
COC(=O)CC1C(=O)NCCN1C(=O)c1ccccc1 (stereo not given)	102	-2	6	-4	1	-2	x	x
Cc1cccc(N2CCN(C(=O)Cn3sc4nc(C)cc(C)c4c3=O)CC2C)c1 (stereo not given)	91	-50	95*	53*	49*	-4	17	-3
COc1ccccc1NC(=O)CN(Cc1ccco1)C(=O)c1cc(Cl)c(OC)c(OC)c1	x	4	x	x	x	x	x	x
SMILES	Yeast superoxide	CendR NRP1 mod	ALR inh	APOBEC3G inh	PfM18AAP inh-1	A3A deaminase	PfM18AAP inh-2	CTSL1 confirm
COc1ccc(-c2nc(N/N=C(\C)c3ccc(O)cc3)c3ccccc3n2)cc1	105	10	2	-8	63*	-5	-62	3
O=C1CCCC2=C1C(c1ccc(O)c(O)c1)Nc1ccc3ncccc3c12 (stereo not given)	104	5	99*	13	78*	12	78*	1
Cc1cc(C(=O)CSc2n[nH]c(N)n2)c(C)n1C1CC1	110	6	7	-5	-5	-3	x	x
O=C(/C=C/c1ccccc1)c1ccc2c(c1)OCCCCO2	95	-2	20	-4	-9	1	x	x
CCc1ccc(NC(=O)CCc2c(C)nn(-c3ccc(N4CCOCC4)nn3)c2C)cc1	92	7	1	4	2	-3	x	x
CCOc1ccccc1OCC(=O)NC1CCSc2ccccc21 (stereo not given)	x	13	x	x	x	x	x	x
Cc1ccc(NC(=O)Nn2cnnc2)cc1Cl	103	18	-5	-8	69*	-5	54*	-2
CC(=O)C1=NOC(CNC(=O)c2c(-c3ccccc3Cl)noc2C)C1 (stereo not given)	96	0	x	-1	0	-4	x	x
COc1ccc(NC(=O)CN2CCN(c3ccccc3F)CC2)cc1	113	1	x	-10	-5	-3	x	x
O=C(O)c1ccc(S(=O)(=O)c2ccc3c(c2)C(=O)N(c2ccc(O)cc2)C3=O)cc1	99	3	x	-5	33*	3	-49	-1
CCC(C)NCCOCCOc1ccc(C)cc1Br (stereo not given)	83	1	-9	-4	32*	0	-26	-1
Cc1ccc(S(=O)(=O)N2CCC[C@H]2C(=O)OCC(=O)N2CCc3ccccc32)cc1	101	-4	-6	-7	x	-4	x	x
O=C(C1CC(=O)N(c2ccc3c(c2)OCCO3)C1)N1CCN(c2ccccc2O)CC1 (stereo not given)	93	2	84*	-7	34*	-6	5	1
O=C(Nc1cc(N2CCOCC2)ncn1)NC1(C(F)(F)F)Oc2ccccc2O1	93	2	-5	-6	76*	-4	66*	1
CCN(CC)S(=O)(=O)c1cccc(C(=O)N/N=C/c2ccc(O)c(O)c2O)c1	91	4	98*	x	42*	x	27	0
Oc1ccccc1N=Cc1c(O)ccc2ccccc12	x	120	x	18	31*	-6	-5	3
CCOC(=O)Cc1csc(NC(=O)NC2(C(F)(F)F)Oc3ccccc3O2)n1	89	-6	34	-5	90*	-2	68*	1
Cc1ccc(S(=O)(=O)N2CCC(C(=O)C3C(=O)CCCC3=O)CC2)cc1	110	10	-4	-6	0	-3	x	x
